{"source": "PubChem BioAssay (NCATS)", "key": {"[1]": {"target": "Cytochrome P450 2D6 (Homo sapiens) (UniProt P10635)", "sequence (P10635 whole entry, looked up)": "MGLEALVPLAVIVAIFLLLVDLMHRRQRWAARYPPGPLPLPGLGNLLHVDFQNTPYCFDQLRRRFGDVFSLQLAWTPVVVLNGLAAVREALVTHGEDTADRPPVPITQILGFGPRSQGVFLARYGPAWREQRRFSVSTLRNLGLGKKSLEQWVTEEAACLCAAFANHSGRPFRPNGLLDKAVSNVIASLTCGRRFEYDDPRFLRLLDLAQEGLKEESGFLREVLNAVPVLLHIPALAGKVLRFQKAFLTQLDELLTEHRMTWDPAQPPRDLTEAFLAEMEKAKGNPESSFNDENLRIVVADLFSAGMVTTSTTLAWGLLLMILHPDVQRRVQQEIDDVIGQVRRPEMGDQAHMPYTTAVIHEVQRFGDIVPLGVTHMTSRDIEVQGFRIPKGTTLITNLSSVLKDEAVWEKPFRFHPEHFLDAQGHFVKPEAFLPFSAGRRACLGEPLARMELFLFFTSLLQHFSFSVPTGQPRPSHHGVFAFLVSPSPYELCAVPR", "assay": "qHTS for inhibitors of CYP2D6 against the NCATS DSHEA and TCM libraries (AID 1919972)", "conditions": "CYP2D6 enzymatic inhibition, luminescence qHTS; series mostly up to 34.1 µM", "outline": "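qHTS, concentration–response format with most substances from 19.5 nM. CYP2D6 + pro-luciferin substrate, 15 min with compound, then 1x NADPH regen, 30–45 min RT dark. Glo detection 30 min, luminescence. Quinidine control.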"}, "[2]": {"target": "Cytochrome P450 2C9 (Homo sapiens) (UniProt P11712)", "sequence (P11712 whole entry, looked up)": "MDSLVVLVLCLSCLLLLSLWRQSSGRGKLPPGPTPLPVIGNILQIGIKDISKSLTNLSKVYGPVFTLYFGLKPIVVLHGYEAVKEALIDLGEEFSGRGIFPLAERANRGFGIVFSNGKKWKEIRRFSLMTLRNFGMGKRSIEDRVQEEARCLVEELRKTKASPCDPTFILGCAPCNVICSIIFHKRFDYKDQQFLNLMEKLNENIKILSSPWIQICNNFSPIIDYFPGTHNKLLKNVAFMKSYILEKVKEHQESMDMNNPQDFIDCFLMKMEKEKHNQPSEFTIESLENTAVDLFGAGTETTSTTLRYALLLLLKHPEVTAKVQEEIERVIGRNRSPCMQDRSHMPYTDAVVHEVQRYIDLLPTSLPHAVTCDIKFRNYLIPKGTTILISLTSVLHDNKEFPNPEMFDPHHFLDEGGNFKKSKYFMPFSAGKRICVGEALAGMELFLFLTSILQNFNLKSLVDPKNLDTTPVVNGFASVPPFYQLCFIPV", "assay": "qHTS for inhibitors of CYP2C9 against the NCATS DSHEA and TCM libraries (AID 1919973); further: potency means the concentration at half of the fitted maximal effect", "conditions": "recombinant CYP2C9 enzyme activity, luminescence; series mostly up to 34.1 µM", "outline": "(§1)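 Substances were tested against enzyme with a pro-luciferin substrate; minus-enzyme wells served as background. After NADPH-initiated oxidation (30-45 min, RT), light was generated with P450-Glo reagent.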"}, "[3]": {"target": "Cytochrome P450 2C19 (Homo sapiens) (UniProt P33261)", "sequence (P33261 whole entry, looked up)": "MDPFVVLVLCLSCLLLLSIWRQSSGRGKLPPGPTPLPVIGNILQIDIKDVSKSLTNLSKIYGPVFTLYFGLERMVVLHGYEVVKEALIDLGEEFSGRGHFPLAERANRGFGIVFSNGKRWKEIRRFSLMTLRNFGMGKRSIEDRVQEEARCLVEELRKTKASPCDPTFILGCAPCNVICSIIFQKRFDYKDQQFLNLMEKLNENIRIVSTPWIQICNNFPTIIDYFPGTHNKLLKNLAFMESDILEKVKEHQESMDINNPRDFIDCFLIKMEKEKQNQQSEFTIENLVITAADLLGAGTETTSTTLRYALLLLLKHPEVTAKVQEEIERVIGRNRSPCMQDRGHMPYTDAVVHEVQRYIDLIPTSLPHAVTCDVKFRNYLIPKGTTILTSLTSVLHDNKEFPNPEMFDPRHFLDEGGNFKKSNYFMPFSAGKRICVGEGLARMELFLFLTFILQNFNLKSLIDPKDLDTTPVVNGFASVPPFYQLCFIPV", "assay": "qHTS for inhibitors of CYP2C19 against the NCATS DSHEA and TCM libraries (AID 1919974)", "conditions": "CYP2C19 enzyme inhibition, luminescence qHTS; series mostly up to 34.1 µM", "outline": "as §1"}, "[4]": {"assay": "KB-3-1 P-gp reporter qHTS against the NCATS DSHEA and TCM libraries (AID 1919975)", "conditions": "KB-3-1 parental cells, CellTiter-Glo luminescence viability, 72 h; series mostly up to 26.1 µM", "outline": "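Parental KB-3-1 human cervical adenocarcinoma cells (500 cells/well, DMEM + 10% FBS) were treated with substances for ~72 h at 37C; viability was read by CellTiter-Glo luminescence.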"}, "[5]": {"assay": "qHTS Counterscreen for compound interference against the NCATS DSHEA and TCM libraries (AID 1919978)", "conditions": "firefly luciferase detection reagent interference, luminescence", "outline": "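D-luciferin (1 uM final) or 100 mM potassium phosphate buffer alone was preincubated 15 min at RT with compounds (19.5 nM to 39.8 uM final). Luciferin detection reagent was then added and luminescence read after 30 min at RT.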"}, "[6]": {"target": "Nuclear receptor subfamily 1 group I member 2 (Homo sapiens) (UniProt O75469)", "sequence (O75469 whole entry, looked up)": "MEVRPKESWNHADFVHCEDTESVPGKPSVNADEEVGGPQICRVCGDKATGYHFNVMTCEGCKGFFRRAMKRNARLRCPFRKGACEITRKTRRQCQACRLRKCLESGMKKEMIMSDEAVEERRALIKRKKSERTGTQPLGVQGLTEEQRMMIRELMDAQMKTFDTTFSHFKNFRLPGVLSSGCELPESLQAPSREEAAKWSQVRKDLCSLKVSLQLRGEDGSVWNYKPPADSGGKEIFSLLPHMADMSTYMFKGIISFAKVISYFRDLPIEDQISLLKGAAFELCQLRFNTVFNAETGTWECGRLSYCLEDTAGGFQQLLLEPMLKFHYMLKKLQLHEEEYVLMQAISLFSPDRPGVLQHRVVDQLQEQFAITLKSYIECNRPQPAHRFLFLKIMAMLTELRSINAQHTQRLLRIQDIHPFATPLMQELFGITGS", "assay": "Dual reporter qHTS for agonist of Pregnane X Receptor (hPXR) against the NCATS DSHEA and TCM libraries: Luminescence readout (AID 1920059)", "conditions": "hPXR dual reporter cells, luciferase luminescence agonist; series mostly up to 40 µM", "outline": "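hPXR-Luc HepG2 cells, 2000/well in 5% charcoal-stripped FBS medium, attached 5 h, then exposed 24 h at 37C to compounds. Viability by CellTiter-Fluor, then luciferase luminescence with ONE-Glo.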"}, "[7]": {"target": "Nuclear receptor subfamily 1 group I member 2 (Homo sapiens) (UniProt O75469)", "assay": "Dual reporter qHTS for antagonist of Pregnane X Receptor (hPXR) against the NCATS DSHEA and TCM libraries: Luminescence Readout (AID 1920060)", "conditions": "hPXR dual reporter cells, luciferase luminescence, antagonist mode; series mostly up to 40 µM", "outline": "(§2)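 Rifampicin-stimulated (2 uM final) hPXR-luciferase HepG2 cells were treated for 24 h with DSNP/TCM substances. Viability came from CellTiter-Fluor fluorescence, reporter activity from ONE-Glo luminescence.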"}, "[8]": {"assay": "Dual reporter qHTS for antagonist of Pregnane X Receptor (hPXR) against the NCATS DSHEA and TCM libraries: Fluorescence Readout (AID 1920061)", "conditions": "PXR dual reporter cells, antagonist mode; series mostly up to 40 µM", "outline": "as §2"}, "[9]": {"assay": "Cell Viability - LYMP2-007 (AID 979)", "conditions": "LYMP2-007 lymphoblastoid cell viability; series mostly up to 92.2 µM", "outline": "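qHTS cytotoxicity: 2500 cells/well, 5 hr 37 C settle, compound 24 hr 37 C, CellTiter-Glo 30 min RT, luminescence. Decrease in ATP = toxicity. AC50 by standard Hill equation; tetraoctylammonium bromide positive control.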"}, "[10]": {"assay": "Cell Viability - LYMP2-008 (AID 980)", "conditions": "LYMP2-008 lymphoblastoid cell viability, qHTS; series mostly up to 92.2 µM", "outline": "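Luminescent ATP read-out (CellTiter-Glo, 30 min RT) after 24 hr compound exposure at 37 C of human lymphoblastoid cells in complete medium. Decrease in ATP taken as cytotoxicity; AC50 derived by standard Hill fit of qHTS concentration-response data.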"}, "[11]": {"assay": "Cell Viability - LYMP1-002 - Assay at 40 hr (AID 994)", "conditions": "LYMP1-002 lymphoblastoid cell viability; series mostly up to 92.2 µM", "outline": "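qHTS cytotoxicity; 2500 cells/well, 5 hr 37 C settle, compound 40 hr 37 C. CellTiter-Glo, 30 min RT, luminescence (ATP). Concentration-response, Hill fit → AC50. Pos. ctrl tetraoctylammonium bromide.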"}, "[12]": {"assay": "qHTS assay for small molecule disruptors of the mitochondrial membrane potential - 1 hr assay (AID 651754; calls by dose curve)", "conditions": "series mostly up to 92.2 µM", "outline": "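Read-out: dye fluorescence at 490 nm ex/535 nm em (monomers) and 540 nm ex/590 nm em (aggregates) in HepG2 cells. Compound exposure 1 hr at 37C, followed by 30 min dye loading.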"}, "[13]": {"assay": "qHTS assay to identify small molecules that stimulate interleukin-8 (IL-8) secretion (AID 651758; active means well fitted activation curve with a large enough effect in the signal ratio; the % refers to the signal ratio)", "conditions": "HTRF ratio (665/615); series mostly up to 92.2 µM", "outline": "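Compounds are added to THP-1 cells (2000 per well) and left 16 hrs at 37 C. A labeled anti-IL-8 antibody pair is then added, and IL-8 secretion is measured by time-resolved FRET after 1-3 hrs at room temperature.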"}, "[14]": {"assay": "AP1 Signaling Pathway (AID 357; active means well fitted curve in either direction with a large enough effect, not every such curve was filed as active)", "conditions": "ME-180 AP-1-bla reporter, EGF-induced, beta-lactamase ratio, 5 h; at 7.69 µM (top of the series) unless noted", "outline": "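Modulation of EGF-driven AP-1 transcription was assessed with a beta-lactamase reporter in ME-180 cells. Compound and EC50 EGF were co-incubated 5 hours at 37 °C before 2.5-hour CCF4 loading at room temperature and dual-emission reading.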"}, "[15]": {"target": "Bile acid receptor (Homo sapiens) (UniProt Q96RI1)", "sequence (Q96RI1 whole entry, looked up)": "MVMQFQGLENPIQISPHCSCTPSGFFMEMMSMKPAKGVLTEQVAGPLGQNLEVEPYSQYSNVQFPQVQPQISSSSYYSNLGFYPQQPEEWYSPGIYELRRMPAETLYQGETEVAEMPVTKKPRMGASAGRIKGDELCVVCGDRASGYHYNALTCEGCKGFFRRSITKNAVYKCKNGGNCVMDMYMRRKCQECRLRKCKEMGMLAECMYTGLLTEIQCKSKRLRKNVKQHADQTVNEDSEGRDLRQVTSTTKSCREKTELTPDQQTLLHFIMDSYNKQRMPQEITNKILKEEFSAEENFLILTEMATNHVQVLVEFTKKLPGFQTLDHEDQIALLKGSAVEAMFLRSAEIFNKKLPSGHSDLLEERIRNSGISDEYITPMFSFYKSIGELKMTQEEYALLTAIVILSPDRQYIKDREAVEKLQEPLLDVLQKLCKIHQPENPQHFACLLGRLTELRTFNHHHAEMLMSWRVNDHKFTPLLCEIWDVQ", "assay": "qHTS assay for small molecule antagonists of farnesoid X receptor signaling (AID 588526; calls by dose curve)", "conditions": "HEK293T FXR-UAS-bla, beta-lactamase ratio, antagonist mode; series mostly up to 76.7 µM", "outline": "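Antagonist mode: titrated compounds tested against chenodeoxycholic acid stimulation (normalized to 50 uM CDCA and DMSO) in GeneBLAzer HEK293T cells for 16 h. Beta-lactamase read by CCF4 fluorescence; IC50 from Hill fits.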"}, "[16]": {"assay": "qHTS assay for small molecule agonists of the antioxidant response element (ARE) signaling pathway (AID 651741; active means well fitted activation curve with a large enough effect in the signal ratio; the % refers to the signal ratio)", "conditions": "HepG2 ARE-bla reporter, beta-lactamase FRET ratio, 16 h; series mostly up to 96 µM", "outline": "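HepG2 ARE-bla reporter cells, 2,000/well; 5 h settle at 37 C/5% CO2; compound pin transfer (23 nL, DMSO); 16 h at 37 C; LiveBLAzer B/G FRET substrate, 2 h RT; fluorescence intensity read.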"}, "[17]": {"assay": "Confirmation and Secondary Assay for Modulators of Hemoglobin Beta Chain Splicing at IVS2 654 locus (AID 910)", "conditions": "HeLa EGFP-654 splicing reporter, GFP fluorescence, 48 h; series mostly up to 46.1 µM", "outline": "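HeLa cells stably expressing EGFP interrupted by β-globin IVS2-654 intron, seeded overnight in Opti-MEM/2% FCS, then treated 2 days at 37 °C. Restored splicing read as total peak GFP intensity per well by laser scanning cytometry (488 nm excitation, 500–520 nm emission); 500 nM antisense PNA as control.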"}, "[18]": {"assay": "Confirmation and Secondary Assay for Modulators of Hemoglobin Beta Chain Splicing at IVS2 705 locus (AID 930)", "conditions": "HeLa EGFP-705 splicing reporter, GFP fluorescence, 48 h; series mostly up to 46.1 µM", "outline": "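Fluorescence gain (488 nm laser, 500-520 nm PMT) reflects restored correct splicing of a mutant IVS2-705 intron inside EGFP in stably transfected HeLa cells after 2-day compound treatment.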"}, "[19]": {"target": "Cytochrome P450 3A4 (Homo sapiens) (UniProt P08684)", "sequence (P08684 whole entry, looked up)": "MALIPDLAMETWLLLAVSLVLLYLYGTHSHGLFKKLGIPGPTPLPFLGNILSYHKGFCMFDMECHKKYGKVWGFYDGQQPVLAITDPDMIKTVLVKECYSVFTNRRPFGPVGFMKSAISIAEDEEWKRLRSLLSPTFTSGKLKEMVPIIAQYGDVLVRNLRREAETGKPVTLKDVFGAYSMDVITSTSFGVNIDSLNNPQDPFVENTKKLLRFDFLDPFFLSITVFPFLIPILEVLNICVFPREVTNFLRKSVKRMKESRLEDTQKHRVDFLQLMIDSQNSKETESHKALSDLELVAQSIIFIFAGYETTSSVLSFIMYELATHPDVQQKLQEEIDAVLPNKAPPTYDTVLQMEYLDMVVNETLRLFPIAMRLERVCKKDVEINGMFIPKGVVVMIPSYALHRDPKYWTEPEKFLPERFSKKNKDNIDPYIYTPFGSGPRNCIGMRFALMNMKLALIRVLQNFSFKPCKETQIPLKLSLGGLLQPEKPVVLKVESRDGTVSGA", "assay": "qHTS Assay for Activators of Cytochrome P450 3A4 (AID 885)", "conditions": "recombinant CYP3A4, Luciferin-PPXE luminescence, 60 min; series mostly up to 57.1 µM", "outline": "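Using 20nM recombinant human CYP3A4 in potassium phosphate (200mM), substrate Luciferin-PPXE at 25uM, luminescent luciferin detection followed a 60-min RT NADPH reaction; data scaled to 57 uM ketoconazole.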"}, "[20]": {"assay": "qHTS Assay for Identifying Gametocytocidal Compounds (AID 743244)", "conditions": "P. falciparum 3D7 stage III-V gametocytes, alamarBlue, 72 h; max response: active compounds read low", "outline": "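Using 20,000 stage III–V 3D7 gametocytes per well, compounds were incubated 72 h under 37 °C/5% CO2. Viability was then assessed by 24 h alamarBlue reduction, measured fluorometrically at 525/598 nm.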"}}, "note": "Results filed as inconclusive are left out. A call without a number means that no potency is given here. Activity calls are given as the source filed them. Unless noted, the call rests on the fitted dose curve; in most records, active means well fitted curve in the direction sought with a large enough effect; inconclusive means small, poorly fitted or top-dose-only effect, or another doubt; inactive means no such curve, though single readings can be large; an effect the other way counts as inactive or inconclusive. Bridge positions count the residues as written; N and C are the ends. Square brackets hold non-standard residues; d marks the D form. Peptide text beside a SMILES is read from it. * marks the point of attachment. Octanoyl(6-Me) = CCC(C)CCCCC(=O)*; Dab = NCC[CH](N)C(=O)O", "data": [{"compound": "CCCCCCCC/C=C/CCCCCCCC(=O)O", "values": [{"measurement": "Potency", "setting": "[1]", "result": "inactive"}, {"measurement": "Potency", "setting": "[2]", "result": "14.1 µM (active)"}, {"measurement": "Potency", "setting": "[3]", "result": "3.55 µM (active)"}, {"measurement": "outcome", "setting": "[4]", "result": "inactive"}, {"measurement": "max response", "setting": "[5]", "result": "-3.39% (inactive)"}, {"measurement": "Potency", "setting": "[6]", "result": "inactive"}, {"measurement": "outcome", "setting": "[7]", "result": "inactive"}, {"measurement": "outcome", "setting": "[8]", "result": "inactive"}]}, {"compound": "c1ccc2scnc2c1", "values": [{"measurement": "Potency", "setting": "[9]", "result": "inactive"}, {"measurement": "Potency", "setting": "[10]", "result": "inactive"}, {"measurement": "Potency", "setting": "[11]", "result": "inactive"}, {"measurement": "Potency", "setting": "[12]", "result": "inactive"}, {"measurement": "Potency", "setting": "[13]", "result": "inactive"}]}, {"compound": "CCC(C)n1ncn(-c2ccc(N3CCN(c4ccc(OCC5COC(Cn6cncn6)(c6ccc(Cl)cc6Cl)O5)cc4)CC3)cc2)c1=O", "note": "(centres undefined)", "values": [{"measurement": "activity change, negative = inhibition", "setting": "[14]", "result": "-2.36% [at 17.2 µM] (inactive)"}]}, {"compound": "O=S(=O)(O)c1ccccc1", "values": [{"measurement": "Potency", "setting": "[9]", "result": "inactive"}, {"measurement": "outcome", "setting": "[15]", "result": "inactive"}, {"measurement": "Potency", "setting": "[16]", "result": "inactive"}, {"measurement": "Potency", "setting": "[12]", "result": "inactive"}]}, {"compound": "O=C(O)c1ccccc1C(c1ccc(O)cc1)c1ccc(O)cc1", "values": [{"measurement": "Potency", "setting": "[11]", "result": "inactive"}, {"measurement": "Potency", "setting": "[16]", "result": "inactive"}]}, {"compound": "O[C@@H]([C@H](O)[C@@H](O)CBr)[C@@H](O)CBr", "values": [{"measurement": "Potency", "setting": "[9]", "result": "inactive"}, {"measurement": "Potency", "setting": "[10]", "result": "inactive"}]}, {"compound": "CCC(C)CCCCC(=O)NC(CCN)C(=O)NC(C(=O)NC(CCN)C(=O)NC1CCNC(=O)C(C(C)O)NC(=O)C(CCN)NC(=O)C(CCN)NC(=O)C(CC(C)C)NC(=O)C(Cc2ccccc2)NC(=O)C(CCN)NC1=O)C(C)O", "note": "(centres undefined) ({Octanoyl(6-Me)}-[Dab]T[Dab][Dab][Dab]FL[Dab][Dab]T; lactam 4-C; configuration not given here)", "values": [{"measurement": "Potency", "setting": "[17]", "result": "inactive"}, {"measurement": "Potency", "setting": "[18]", "result": "inactive"}]}, {"compound": "COc1cc(/C=C/C(=O)N2CCC=CC2=O)cc(OC)c1OC", "values": [{"measurement": "outcome", "setting": "[19]", "result": "inactive"}, {"measurement": "Potency", "setting": "[17]", "result": "inactive"}, {"measurement": "Potency", "setting": "[18]", "result": "inactive"}]}, {"compound": "O=c1cc(-c2cccc(O)c2)oc2c(O)c(O)ccc12", "values": [{"measurement": "outcome", "setting": "[19]", "result": "inactive"}]}, {"compound": "N[C@@H](C(=O)N[C@@H]1C(=O)N2C(C(=O)O)=C(Cl)CC[C@H]12)c1ccccc1", "values": [{"measurement": "max response", "setting": "[20]", "result": "3.49% (inactive)"}]}, {"compound": "CCCCCCCCCCCCC[N+](C)(C)Cc1ccccc1", "values": [{"measurement": "Potency", "setting": "[17]", "result": "inactive"}, {"measurement": "Potency", "setting": "[18]", "result": "inactive"}]}, {"compound": "Nc1nc(-c2ccc(Cl)c(Cl)c2)c(-c2ccncc2)s1", "values": [{"measurement": "outcome", "setting": "[19]", "result": "inactive"}]}, {"compound": "N=C(N)c1ccc(OCCCOc2ccc(C(=N)N)cc2Br)c(Br)c1", "values": [{"measurement": "Potency", "setting": "[20]", "result": "7.08 µM (active)"}]}, {"compound": "O=[N+]([O-])c1cccc(Cl)c1Cl", "values": [{"measurement": "Potency", "setting": "[10]", "result": "inactive"}, {"measurement": "Potency", "setting": "[11]", "result": "inactive"}, {"measurement": "outcome", "setting": "[15]", "result": "inactive"}, {"measurement": "Potency", "setting": "[16]", "result": "inactive"}, {"measurement": "Potency", "setting": "[12]", "result": "inactive"}, {"measurement": "Potency", "setting": "[13]", "result": "inactive"}]}]}
